{"source": "PubChem BioAssay AID2842", "about": "(Southern Research Institute, 2010)", "note": "Among all 24,000 compounds or so, about 1,200 (5%) were called active. Not shown: some 2% with an inconclusive outcome. These entries were drawn from the full list. Values without a mark were called inactive. How the calls were made is not given here."}
{"experiment": "Mycobacterium tuberculosis H37Rv growth inhibition, putative kinase inhibitor library, confirmatory dose response (AID 2842);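 further: bacteria incubated one week before Alamar blue readout; 0% = bacteria only wells and 100% = bacteria with high antibiotic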", "details": "M. tuberculosis H37Rv growth inhibition; CC50: measured here: Vero cell cytotoxicity; inhibition: active compounds read high", "units": {"inhibition": "%"}}
{"smiles": "CCCNC(=O)CSc1nc2c([nH]c3ccccc32)c(=O)n1-c1ccc(OC)c(OC)c1", "inhibition": 3.01}
{"smiles": "COc1ccc(C(=O)c2cn(Cc3cccc(F)c3)c3ccccc3c2=O)cc1", "inhibition": -1.95}
{"smiles": "CC1CCc2c(sc(NC(=O)c3ccc(-c4nc5ccccc5s4)s3)c2C#N)C1", "note": "(configuration not stated)", "inhibition": 2.71}
{"smiles": "CCOc1cc(C(=O)Nc2nnc(-c3ccc(C)cc3)s2)cc(OCC)c1OCC", "inhibition": 12.5}
{"smiles": "Cc1ccc(C)c(S(=O)(=O)Nc2ccc(C(=O)N3CCOCC3)cc2)c1", "inhibition": -13.6}
{"smiles": "CCN(c1ccccc1)S(=O)(=O)c1ccc(C(=O)Nc2nc(-c3ccc(C#N)cc3)cs2)cc1", "inhibition": -5.78}
{"smiles": "O=C(O)c1cc(-c2ccc(F)cc2)nc2ccccc12", "inhibition": -3.79}
{"smiles": "C=CCn1c(=O)c2c(nc(N/N=C/c3ccccc3O)n2C)n(C)c1=O", "inhibition": 69.7}
{"smiles": "CCn1c2c(c(=O)[nH]c1=O)C(c1ccc(O)cc1)C1=C(CC(C)(C)CC1=O)N2", "note": "(configuration not stated)", "inhibition": -10.5}
{"smiles": "CCSC1=C(C#N)C(c2ccco2)C(C(=O)Nc2ccccc2OC)=C(C)N1", "note": "(configuration not stated)", "inhibition": 13.1}
{"smiles": "O=C(CSc1cn(Cc2ccccc2Cl)c2ccccc12)Nc1nc2ccccc2s1", "inhibition": 10.2}
{"smiles": "COC(=O)c1sc2nc(N)c(C#N)c(-c3ccco3)c2c1N", "inhibition": -11.1}
{"smiles": "O=C1NCCc2c(OCC(=O)N3CCCC3)cccc21", "inhibition": -13.2}
{"smiles": "CCN1C(=O)C2(C(C#N)=C(N)Oc3c2oc(CO)cc3=O)c2ccccc21", "note": "(configuration not stated)", "inhibition": -2.38}
{"smiles": "O=C(CSc1ccc2nnc(-c3cccnc3)n2n1)Nc1cccc(C(F)(F)F)c1", "inhibition": 2.18}
{"smiles": "Cn1c(=O)c2c([nH]c(=S)n2Cc2ccc(F)cc2)n(C)c1=O", "inhibition": -5.83}
{"smiles": "O=c1/c(=C/c2ccc(Br)cc2)sc2nc(-c3ccncc3)nn12", "inhibition": -4.93}
{"smiles": "Cc1ccc(S(=O)(=O)CCC(=O)Nc2nc(-c3cccc([N+](=O)[O-])c3)cs2)cc1", "inhibition": -0.9}
{"smiles": "CCC(CC)C(=O)Nc1nnc(-c2ccc(Br)cc2)s1", "inhibition": 5.92}
{"smiles": "COc1ccc(Cl)c2sc(N3CCN(C(=O)COc4ccccc4)CC3)nc12", "inhibition": -14.7}
{"smiles": "Fc1ccc(-c2nnc(Nc3nc4c(F)cccc4s3)o2)cc1", "inhibition": 35.7}
{"smiles": "CSc1cccc2sc(Nc3ccccc3Cl)nc12", "inhibition": 43.9}
{"smiles": "COc1cccc(N2CC(NC(=O)N3CCN(c4ccc(F)cc4)CC3)CC2=O)c1", "note": "(configuration not stated)", "inhibition": 1.73}
{"smiles": "O=C(CN1N=NC2C(=O)N(c3ccc(F)c(F)c3)C(=O)C21)Nc1cccc(F)c1", "note": "(configuration not stated)", "inhibition": -18.6}
{"smiles": "COc1ccc(N2C(=O)/C(=C3/C(=O)N(C)c4ccccc43)SC2=S)c(OC)c1", "inhibition": -6.83}
{"smiles": "NC(=O)N/N=C/c1ccccc1[N+](=O)[O-]", "inhibition": -0.23}
{"smiles": "Cc1ccc(-n2nnc3c(=O)n(CC(=O)Nc4cccc(F)c4)cnc32)cc1Cl", "inhibition": 5.52}
{"smiles": "O=c1[nH]c(NCCc2ccccc2)nnc1-c1ccccc1", "inhibition": -9.26}
{"smiles": "O=C(O)/C=C/C(=O)NCc1cn(-c2ccccc2)nc1-c1ccc(Cl)cc1", "inhibition": -11.2}
{"smiles": "Nc1ncnc2c1c1nc3ccccc3nc1n2CCc1ccccc1", "inhibition": -4.35}
{"smiles": "COC(CNc1ncnc2c1cnn2-c1ccc(C)c(Cl)c1)OC", "inhibition": 15.5}
{"smiles": "CCOc1cccc(/C=N\\NC(=O)Cn2cnc3ccccc32)c1O", "inhibition": -6.32}
{"smiles": "Cc1nnc(SCCn2c(N3CCN(Cc4ccccc4)CC3)nc3c2c(=O)[nH]c(=O)n3C)s1", "inhibition": 4.11}
{"smiles": "CC(=O)Nc1ccc(NC(=O)NC2CC(=O)N(c3ccc(C)cc3)C2)cc1", "note": "(configuration not stated)", "inhibition": -0.32}
{"smiles": "Cc1ccc(C)c(-c2nnc(NC(=O)/C=C/c3ccccc3)o2)c1", "inhibition": 75.9}
{"smiles": "Cc1cccc(-c2nnn3c2nc(NCCc2ccc(S(N)(=O)=O)cc2)c2ccccc23)c1", "inhibition": -2.93}
{"smiles": "O=C(NCCO)c1ccc(CSc2nc3ccccc3c(=O)[nH]2)cc1", "inhibition": -16.4}
{"smiles": "Cn1c(=O)c2c(SCC(=O)Nc3nc4ccccc4s3)nc(-c3ccc(F)cc3)nc2n(C)c1=O", "inhibition": 14.6}
{"smiles": "NC(=O)c1nc(-c2cccnc2)nc2c1[nH]c(=O)n2-c1ccc(Cl)c(Cl)c1", "inhibition": 5.29}
{"smiles": "CCOC(=O)CNc1ncnc(N)c1[N+](=O)[O-]", "inhibition": 2.73}
{"smiles": "Fc1ccc2nc(Nc3ccc4c(c3)OCCO4)sc2c1", "inhibition": 72.2}
{"smiles": "CC(=O)N1CCc2c(sc(NC(=O)c3ccc4ccccc4c3)c2C#N)C1", "inhibition": 13.2}
{"smiles": "CCOC(=O)c1ccc(Nc2nnc3[nH]c(=O)c4c(C)c(C)sc4n23)cc1", "inhibition": -12.7}
{"smiles": "COc1cc(OC)cc(C(=O)NCCc2cc3ccc(C)cc3[nH]c2=O)c1", "inhibition": -10.9}
{"smiles": "CCOC(=O)N1CCN(C(c2cccnc2)c2c(O)cc(C)n(CCOC)c2=O)CC1", "note": "(configuration not stated)", "inhibition": 0.85}
{"smiles": "COc1ccc(Cl)c2sc(N(Cc3cccnc3)C(=O)c3cccc(S(C)(=O)=O)c3)nc12", "inhibition": -13.3}
{"smiles": "CC(=O)Nc1ccc(NC(=O)CSc2nnc(CNC(=O)c3ccccc3)o2)cc1", "inhibition": -8.68}
{"smiles": "Cn1c(=O)[nH]c(=O)c2c1nc(N1CCC(Cc3ccccc3)CC1)n2CCSc1nc2ccccc2o1", "inhibition": 19.9}
{"smiles": "Cc1ccc(CSc2nc3c(c(=O)[nH]c(=O)n3C)n2Cc2ccccc2Cl)cc1", "inhibition": -2.78}
{"smiles": "CC1CCCN(S(=O)(=O)c2ccc(C(=O)Nc3nc4ccc5ccccc5c4s3)cc2)C1", "note": "(configuration not stated)", "inhibition": 14.8}
{"smiles": "Nn1c(SCC(=O)Nc2ccc(C(F)(F)F)cc2)nncc1=O", "inhibition": -15.7}
{"smiles": "O=C(Nc1nc(-c2ccc3c(c2)OCCO3)cs1)c1cccc(Cl)c1", "inhibition": -0.85}
{"smiles": "COc1cc2nc(Nc3cccc(Cl)c3)sc2cc1OC", "inhibition": 48.6}
{"smiles": "COc1ccc2c(c1)c(=O)c(C(=O)c1ccc(Cl)cc1)cn2CC(=O)Nc1ccc2c(c1)OCO2", "inhibition": -1.76}
{"smiles": "CC(C)c1ccc(OCC(=O)N/N=C/c2ccco2)cc1", "inhibition": 6.99}
{"smiles": "CCOC(=O)c1sc2nc(-c3ccccc3)cc(-c3ccccc3)c2c1N=Cc1cc(I)cc(I)c1O", "inhibition": -1.26}
{"smiles": "O=c1[nH]c(NCc2ccc3c(c2)OCO3)nnc1Cc1ccc(F)cc1", "inhibition": -0.653}
{"smiles": "Nc1nc(SCC(=O)Nc2cccc(F)c2)[nH]c(=O)c1NC(=O)c1ccc(F)cc1", "inhibition": -6.89}
{"smiles": "COc1ccc(S(=O)(=O)Nc2cc3c4c(c2)CC(=O)N4CCC3)cc1", "inhibition": 14.8}
{"smiles": "Nc1nc(SCc2cccc(Cl)c2)[nH]c(=O)c1NC(=O)c1ccc(C(F)(F)F)cc1", "inhibition": -5.65}
{"smiles": "Cc1ccc(Nc2nc(-c3ccc(S(=O)(=O)N4CCC(Cc5ccccc5)CC4)cc3)cs2)cc1", "inhibition": -2.1}
{"smiles": "O=C1NC(=O)C(=Cc2nc(-c3ccc(Cl)cc3)n3ccccc23)C(=O)N1", "inhibition": 15.3}
{"smiles": "NC(=O)COc1ccc(/C=c2\\sc3nc(-c4ccccc4Br)nn3c2=O)cc1", "inhibition": -6.4}
{"smiles": "Cc1ccc(NC(=O)c2cnc(SCC(=O)N3CCOCC3)n(C)c2=O)cc1", "inhibition": 11.1}
{"smiles": "COc1ccc(Cl)cc1C(=O)Nc1nnc(-c2ccc(Cl)cc2Cl)s1", "inhibition": 0.42}
{"smiles": "CC1CCc2c(C(=O)Nc3ccc(OC(F)(F)F)cc3)csc2C1", "note": "(configuration not stated)", "inhibition": 7.32}
{"smiles": "CCn1c(SCCc2ccccc2)nc2c1c(=O)[nH]c(=O)n2C", "inhibition": 16.5}
{"smiles": "O=C(O)c1ccc(Nc2nc(-c3cccnc3)nc3ccccc23)cc1", "inhibition": 5.44}
{"smiles": "COc1ccc(OC)c(NC(=O)c2cnc3n(c2=O)CCS3)c1", "inhibition": 10.9}
{"smiles": "CCOC(=O)c1nn(-c2ccc(F)cc2)c(=O)c2c(NC(=O)C(CC)c3ccccc3)scc12", "note": "(configuration not stated)", "inhibition": -11.7}
{"smiles": "O=C(Nc1nc(-c2nc3ccccc3s2)cs1)c1ccc2ccccc2c1", "inhibition": 3.09}
{"smiles": "Cc1csc(NC(=O)CSc2nnc(CNC(=O)c3cccc(C(F)(F)F)c3)o2)n1", "inhibition": -15.1}
{"smiles": "COc1cc(C)c(S(=O)(=O)Nc2ccc(-n3c(C)nc4ccccc4c3=O)cc2C)cc1C", "inhibition": -7.48}
{"smiles": "O=C(NNc1ncnc2c1cnn2-c1cccc(Cl)c1)c1cccc(Cl)c1", "inhibition": 85}
{"smiles": "O=C(CSc1nnc2ccc(-c3cccc([N+](=O)[O-])c3)nn12)NCc1ccco1", "inhibition": 0.47}
{"smiles": "CS(=O)(=O)c1ccc([N+](=O)[O-])c(NCCCC(=O)O)c1", "inhibition": -6.3}
{"smiles": "CCOc1ccccc1NC(=O)CSc1nnc(C)c(=O)n1N", "inhibition": -13.8}
{"smiles": "O=C(Nc1nnc(-c2cccs2)o1)C(c1ccccc1)c1ccccc1", "inhibition": 9.32}
{"smiles": "C#CCn1c(=NC(=O)c2cccc([N+](=O)[O-])c2)sc2cccc(F)c21", "inhibition": 13.5}
{"smiles": "CCOC(=O)N1CCc2c(sc(NC(=O)c3ccc(Br)s3)c2-c2nc3ccccc3s2)C1", "inhibition": 4.21}
{"smiles": "Cn1c(=O)[nH]c(=O)c2c1nc(SCC(N)=O)n2CC(O)COc1ccc(Cl)cc1", "note": "(configuration not stated)", "inhibition": -5.17}
{"smiles": "Nc1nc2c(s1)CCCC2", "inhibition": 16.9}
{"smiles": "COC(=O)C(C)Sc1nnc(Cc2cc(=O)[nH]c(=O)[nH]2)n1-c1ccc(Cl)cc1", "note": "(configuration not stated)", "inhibition": -6.18}
{"smiles": "Cc1ccc(-n2c(=O)[nH]c3c(C(N)=O)nc(-c4ccc(C(C)C)cc4)nc32)cc1C", "inhibition": -7.6}
{"smiles": "COc1ccc(-n2nc3c(c2NC(=O)Cc2cccs2)CSC3)cc1", "inhibition": -3.68}
{"smiles": "Cc1cccc(NC(=O)C2C(=O)CN(c3ccccc3)C2=O)c1", "note": "(configuration not stated)", "inhibition": -3.29}
{"smiles": "O=C(/C=C/c1ccccc1Cl)Nc1nc(-c2nc3ccccc3s2)cs1", "inhibition": -0.67}
